Source: PubChem BioAssay
Activity calls are given as the source filed them. Unless noted, the rule behind the calls is not given here.

Assays:
[1] = test system: Wnt5a (protein binding on small-molecule microarray); assay: small molecules binding Wnt5a protein – biophysical, small-molecule microarray, 635/667 nm fluorescence, primary screen (AID 1142); details: 635 nm fluorescence, higher = more signal;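 note: fluorescence read at 667 nm with signal to noise per printed feature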
[2] = ATP-based viability of Huh7 replicon cells – cell-based, CellTiter-Glo luminescence, basal, 48 h, cytotoxicity control for HCV replication inhibitor project, primary screen (AID 1143); details: higher = more signal, called active from +8 up or from −8 down;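 note: Huh7 hepatoma cells carrying a hepatitis C replication reporter with no stimulus; test concentration not given here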
[3] = Pseudomonas biofilm growth suppression – PAO1 strain, BacTiter-Glo luminescence, LB-PBS, primary screen (AID 1144); details: P. aeruginosa PAO1 biofilm, 12 h, higher = more signal
[4] = basal CRE-LacZ reporter activity in PC12 – cell-based, unstimulated, primary screen (AID 1145); details: no forskolin, luminescence, 4.5 h, higher = more signal, called active from +8 up or from −8 down
[5] = forskolin-driven CRE-LacZ activity in PC12 – cell-based, CRE-LacZ reporter, forskolin-stimulated, primary screen (AID 1146); details: luminescence, 4.5 h, higher = more signal, called active from +8 up or from −8 down;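 note: PC12 cells with 6xCRE LacZ reporter stimulated by forskolin 10 µM; beta-galactosidase reporter signal reflecting CREB driven transcription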
[6] = molecular target: Streptavidin (Streptomyces avidinii) (UniProt P22629); assay: compounds binding control protein streptavidin – biophysical, small-molecule microarray, 635/667 nm fluorescence, artefact control for SMM compound annotation, primary screen (AID 1147); details: higher = more signal;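 note: signal reflects streptavidin binding to arrayed compounds as a control protein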
[7] = probe aInhba binding on compound microarray – biochemical, small-molecule microarray, 635/667 nm fluorescence, primary screen (AID 1148); details: higher = more signal;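 note: score merges 667nm spot fluorescence with signal-to-noise for antibody binding to printed compounds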
Torsin-1A (Homo sapiens) [8] = molecular target: Torsin-1A (Homo sapiens) (UniProt O14656); assay: TOR1A wild-type binding on microarray – cell lysate, small-molecule microarray, lysate, 635/667 nm, primary screen (AID 1149); details: COS7 hTOR1A-WT lysate, 635 nm fluorescence, higher = more signal
Torsin-1A (Homo sapiens) [9] = molecular target: Torsin-1A (Homo sapiens) (UniProt O14656); assay: torsin A mutant lysate binding on microarrays – cell lysate, small-molecule microarray, COS7 lysate, 635/667 nm fluorescence, primary screen (AID 1150); details: COS7 hTOR1A mutant lysate, 635 nm fluorescence, higher = more signal;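 note: score pools 667 nm emission and signal to noise measuring lysate protein binding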
[10] = test system: Sonic hedgehog protein (Shh); assay: Sonic hedgehog microarray binding compounds – biochemical, small-molecule microarray, 635/667 nm fluorescence, primary screen (AID 1151); details: 635 nm fluorescence, higher = more signal;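 note: Shh protein binding to compounds spotted on small-molecule microarray slides; score combines spot fluorescence intensity with signal-to-noise across triplicate slides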
[11] = optical density shifts of acrAB sulA E. coli – strain DRC41, OD650, 48 h, E. coli filamentation inducer project, primary screen (AID 1152); details: higher = more signal, called active from +8 up or from −8 down;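 note: E. coli MC1000 strain DRC41 lacking acrAB efflux pump and sulA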
[12] = probe aLefty1 binding on compound microarray – biochemical, small-molecule microarray, 635/667 nm fluorescence, primary screen (AID 1153); details: higher = more signal;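 note: score merges spot fluorescence with signal-to-noise ratio from the scanned slide images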
[13] = plasmodial surface anion channel blockers, osmotic lysis – cell-based, P. falciparum Indochina, OD700, 1 h, primary screen (AID 1154); details: P. falciparum Indochina infected RBC osmotic lysis, higher = more signal, called active from +8 up or from −8 down
[14] = plasmodial surface anion channel blockers, osmotic lysis – cell-based, P. falciparum Indochina, OD700, 2 h, primary screen (AID 1155);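 note: lysis reports solute entry through the parasite surface anion channel PSAC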; details: P. falciparum Indochina infected erythrocytes, higher = more signal, called active from +8 up or from −8 down
[15] = changes in parasitized red cell lysis, either direction – P. falciparum Indochina, OD700, 3 h, PSAC antagonist project, primary screen (AID 1156); details: P. falciparum-infected erythrocytes, osmotic lysis, higher = more signal, called active from +8 up or from −8 down
[16] = plasmodial surface anion channel blockers, osmotic lysis – cell-based, P. falciparum Indochina, OD700, 18 h, primary screen (AID 1157); details: P. falciparum Indochina infected erythrocytes, osmotic lysis OD700, 18 h; higher = more signal, called active from +8 up or from −8 down
[17] = S6 kinase pathway phospho-S6 level changes – cell-based, A549, cytoblot, luminescence, serum-stimulated, primary screen (AID 1158); details: 5 h, higher = more signal;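 note: serum-stimulated A549 lung adenocarcinoma cells; signal is phosphorylated S6 detected by cytoblot immunostaining with HRP secondary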
[18] = molecular target: NADPH oxidase 2 (Homo sapiens) (UniProt P04839); assay: compounds shifting NOX2 Amplex Red fluorescence – cell-based, HEK293-NOX2, PMA-stimulated, NOX inhibitor project, primary screen (AID 1159); details: 45 min, higher = more signal, called active from +8 up or from −8 down; note: test concentration not given here
[19] = molecular target: NADPH oxidase 4 (Homo sapiens) (UniProt Q9NPH5); assay: compounds shifting NOX4 Amplex Red fluorescence – cell-based, HEK293-NOX4, tetracycline-induced, NOX inhibitor project, primary screen (AID 1160); details: HEK293-NOX4, Amplex Red H2O2 fluorescence, 45 min; higher = more signal, called active from +8 up or from −8 down
[20] = molecular target: NADPH oxidase 5 (Homo sapiens) (UniProt Q96PH1); assay: compounds shifting NOX5 Amplex Red fluorescence – cell-based, HEK293-NOX5, NOX inhibitor project, primary screen (AID 1161); details: HEK293-NOX5, ionomycin, 45 min, higher = more signal
Chain of NADPH oxidase 5 (Homo sapiens) (Q96PH1 whole entry, looked up): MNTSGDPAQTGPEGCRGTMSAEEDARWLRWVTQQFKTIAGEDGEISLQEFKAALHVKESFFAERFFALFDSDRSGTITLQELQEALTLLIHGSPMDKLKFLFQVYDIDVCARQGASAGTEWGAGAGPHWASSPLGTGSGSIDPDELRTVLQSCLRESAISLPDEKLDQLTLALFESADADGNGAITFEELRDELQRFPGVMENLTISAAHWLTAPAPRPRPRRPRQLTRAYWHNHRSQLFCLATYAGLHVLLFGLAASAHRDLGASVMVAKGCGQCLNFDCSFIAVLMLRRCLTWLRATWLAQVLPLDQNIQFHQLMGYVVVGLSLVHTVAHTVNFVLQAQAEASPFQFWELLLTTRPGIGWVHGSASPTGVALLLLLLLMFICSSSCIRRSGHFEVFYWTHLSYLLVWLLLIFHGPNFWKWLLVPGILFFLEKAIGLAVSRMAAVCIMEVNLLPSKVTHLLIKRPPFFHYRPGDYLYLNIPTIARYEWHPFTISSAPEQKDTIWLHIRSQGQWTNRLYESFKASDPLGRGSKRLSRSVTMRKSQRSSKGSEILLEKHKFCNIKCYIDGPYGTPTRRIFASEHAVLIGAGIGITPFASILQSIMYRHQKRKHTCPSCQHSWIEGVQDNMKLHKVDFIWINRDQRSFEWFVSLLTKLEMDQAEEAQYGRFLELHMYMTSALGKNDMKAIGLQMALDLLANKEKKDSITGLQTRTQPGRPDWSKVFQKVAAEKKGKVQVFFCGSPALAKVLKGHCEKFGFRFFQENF

Chain of NADPH oxidase 2 (Homo sapiens) (P04839 whole entry, looked up): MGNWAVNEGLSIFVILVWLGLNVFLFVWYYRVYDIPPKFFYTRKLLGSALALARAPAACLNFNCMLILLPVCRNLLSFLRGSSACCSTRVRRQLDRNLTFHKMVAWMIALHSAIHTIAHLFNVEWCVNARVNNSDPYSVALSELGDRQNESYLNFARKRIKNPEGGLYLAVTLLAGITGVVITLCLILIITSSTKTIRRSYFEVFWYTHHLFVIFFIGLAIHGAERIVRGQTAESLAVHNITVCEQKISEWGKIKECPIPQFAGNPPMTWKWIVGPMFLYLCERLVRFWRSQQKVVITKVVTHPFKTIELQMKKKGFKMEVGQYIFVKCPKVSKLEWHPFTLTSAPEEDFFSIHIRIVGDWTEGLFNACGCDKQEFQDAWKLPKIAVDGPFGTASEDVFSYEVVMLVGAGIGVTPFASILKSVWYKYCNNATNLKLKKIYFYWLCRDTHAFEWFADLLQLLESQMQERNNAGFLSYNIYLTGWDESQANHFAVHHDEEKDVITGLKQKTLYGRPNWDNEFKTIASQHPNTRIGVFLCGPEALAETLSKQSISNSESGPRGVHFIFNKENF
Chain of Streptavidin (Streptomyces avidinii) (P22629 whole entry, looked up): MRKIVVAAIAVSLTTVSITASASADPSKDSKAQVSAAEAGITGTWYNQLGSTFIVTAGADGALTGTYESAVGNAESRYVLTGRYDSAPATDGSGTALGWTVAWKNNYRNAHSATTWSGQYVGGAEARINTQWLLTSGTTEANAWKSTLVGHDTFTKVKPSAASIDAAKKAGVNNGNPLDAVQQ
Chain of Torsin-1A (Homo sapiens) (O14656 whole entry, looked up): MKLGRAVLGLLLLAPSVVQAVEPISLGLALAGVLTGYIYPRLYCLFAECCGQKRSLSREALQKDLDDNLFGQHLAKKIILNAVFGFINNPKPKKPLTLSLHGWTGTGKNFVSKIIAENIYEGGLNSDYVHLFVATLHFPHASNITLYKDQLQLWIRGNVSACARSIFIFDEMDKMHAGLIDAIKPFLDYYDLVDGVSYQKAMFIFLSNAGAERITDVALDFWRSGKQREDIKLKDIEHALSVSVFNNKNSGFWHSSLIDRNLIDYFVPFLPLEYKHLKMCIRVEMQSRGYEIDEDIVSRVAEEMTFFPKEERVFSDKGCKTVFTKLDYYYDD
Chain of NADPH oxidase 4 (Homo sapiens) (Q9NPH5 whole entry, looked up): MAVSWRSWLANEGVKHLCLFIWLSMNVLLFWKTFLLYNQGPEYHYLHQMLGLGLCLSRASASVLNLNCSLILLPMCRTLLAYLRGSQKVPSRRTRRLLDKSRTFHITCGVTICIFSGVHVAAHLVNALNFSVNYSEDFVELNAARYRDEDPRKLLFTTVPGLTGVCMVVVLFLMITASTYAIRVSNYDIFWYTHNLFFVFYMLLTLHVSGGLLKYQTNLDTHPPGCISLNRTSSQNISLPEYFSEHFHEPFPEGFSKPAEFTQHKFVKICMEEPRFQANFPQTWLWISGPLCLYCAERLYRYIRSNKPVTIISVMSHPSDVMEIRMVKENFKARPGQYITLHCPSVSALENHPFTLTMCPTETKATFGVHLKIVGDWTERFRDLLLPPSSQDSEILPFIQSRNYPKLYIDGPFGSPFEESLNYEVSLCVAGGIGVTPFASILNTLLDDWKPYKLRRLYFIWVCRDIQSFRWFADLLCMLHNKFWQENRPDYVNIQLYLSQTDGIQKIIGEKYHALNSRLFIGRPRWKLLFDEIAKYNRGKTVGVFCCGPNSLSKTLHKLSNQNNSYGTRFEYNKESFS

Compound | composite z-score [1] | z-score [2] | z-score [3] | z-score [4] | z-score [5] | composite z-score [6] | composite z-score [7] | composite z-score (Torsin-1A (Homo sapiens) [8]) | composite z-score (Torsin-1A (Homo sapiens) [9]) | composite z-score [10] | z-score [11] | composite z-score [12] | z-score [13] | z-score [14] | z-score [15] | z-score [16] | z-score [17] | z-score [18] | z-score [19] | z-score [20]
COc1cc2c(cc1OC)CN(C(=O)[C@@H]1[C@H]3C(=O)O[C@H](c4ccccc4)[C@H](c4ccccc4)N3[C@H](c3ccc(OCCO)cc3)[C@@]13C(=O)Nc1ccc(C#CC4(O)CCCCCC4)cc13)CC2 | 0.754 | -3.13 (inactive) | -1.35 (inactive) | -0.608 (inactive) | 0.419 (inactive) | 1.51 | -0.164 | 0.746 | 1.09 | 1.44 | 3.13 (inactive) | 0.246 | 4.33 (inactive) | 1.05 (inactive) | 0.785 (inactive) | -1.27 (inactive) | 2.48 | 0.737 (inactive) | 0.802 (inactive) | 1.82
O=C1NC(=O)C2C1C=CC(C(O)CCc1ccccc1)N2Nc1ccc(Cl)cc1Cl (stereo not given) | 0.564 | -0.149 (inactive) | 0.0136 (inactive) | 0.243 (inactive) | 0.0662 (inactive) | 0.209 | -0.0581 | 0.689 | 1.36 | -0.625 | -1.34 (inactive) | -0.0162 | 2.28 (inactive) | 1.31 (inactive) | 0.0675 (inactive) | 1.05 (inactive) | -1.01 | -0.22 (inactive) | -5.55 (inactive) | -0.709
CC(CO)N1C(=O)[C@@H]2[C@H]3C(=O)OCC=C[C@H]3OC23C=CCN(C(C)(C)C)C(=O)[C@@H]13 (stereo not given in full) | -0.329 | -0.304 (inactive) | 1.15 (inactive) | -0.354 (inactive) | -0.304 (inactive) | 0.769 | -0.154 | -1.5 | -0.163 | -0.405 | -0.771 (inactive) | -0.407 | 0.16 (inactive) | -0.0471 (inactive) | -0.0717 (inactive) | -0.23 (inactive) | -0.105 | 0.566 (inactive) | 0.401 (inactive) | 1.43
CN1C(=O)C2C=CC(C(O)C#Cc3ccccc3)N(Nc3ccccc3)C2C1=O (stereo not given) | 0.399 | 0.254 (inactive) | -0.141 (inactive) | -0.515 (inactive) | 0.526 (inactive) | 1.38 | 0.153 | 0.663 | 0.889 | 0.592 | -0.877 (inactive) | 0.545 | 1.07 (inactive) | 0.783 (inactive) | 0.0989 (inactive) | 1.12 (inactive) | -1.19 | -1.22 (inactive) | -4.71 (inactive) | -1.8
[N-]=[N+]=NCc1ccccc1C[C@@]1(C(=O)N2CCOCC2)N=C(c2ccc(OCCCO)cc2)O[C@@H]1c1ccccc1 | 0.464 | -5.68 (inactive) | -0.244 (inactive) | 0.922 (inactive) | -0.951 (inactive) | 1.35 | 0.0589 | 1.19 | 1.31 | -0.796 | 0.083 (inactive) | 0.276 | 27 (active) | 17.1 (active) | 2.37 (inactive) | 0.889 (inactive) | 2.41 | -4.45 (inactive) | -1.12 (inactive) | -2.14
COc1ccc(C#Cc2ccc3c(c2)[C@]2(C(=O)N3)[C@H](c3ccc(O)cc3)N3[C@H](c4ccccc4)[C@H](c4ccccc4)OC(=O)[C@H]3[C@@H]2C(=O)O)cc1 | 0.136 | -4.66 (inactive) | -1.04 (inactive) | 0.478 (inactive) | -0.478 (inactive) | 0.942 | 0.11 | 0.0897 | 0.721 | 0.248 | 1.09 (inactive) | 0.948 | -1.12 (inactive) | -1.32 (inactive) | -8.12 (active) | -2.53 (inactive) | 2.76 | 0.397 (inactive) | -2.46 (inactive) | 0.00974
CC1CC/C=C\[C@H]2OC34C=CCN(C(C)C)C(=O)[C@H]3N(CCCCCCO)C(=O)[C@@H]4C2C(=O)O1 (stereo not given in full) | -0.574 | -0.183 (inactive) | -1.31 (inactive) | -0.342 (inactive) | -0.816 (inactive) | -0.931 | -0.323 | -1.83 | -1.19 | -0.159 | 3.07 (inactive) | -0.45 | 0.719 (inactive) | 0.259 (inactive) | -0.987 (inactive) | -0.751 (inactive) | 1.26 | 0.882 (inactive) | 0.119 (inactive) | 2.1
O=C(NCC(F)(F)F)[C@@H]1c2ccccc2C(=O)N(Cc2cc(F)cc(C(F)(F)F)c2)[C@H]1c1ccc(CO)cc1 | -0.328 | -1.77 (inactive) | -1.38 (inactive) | -0.529 (inactive) | 0.861 (inactive) | -1.24 | -0.128 | -1.73 | -1.22 | -1.09 | 0.319 (inactive) | 0.0494 | 1.71 (inactive) | -0.0966 (inactive) | 1.24 (inactive) | 0.449 (inactive) | 0.286 | 0.898 (inactive) | -1.68 (inactive) | -1.17
CO[C@H]1O[C@H](CO)[C@@H](OC(=O)Nc2ccc3c(c2)OCO3)[C@H](OC(=O)c2cc3ccccc3[nH]2)[C@H]1OC(=O)c1cc2ccccc2[nH]1 | 0.0957 | -2.92 (inactive) | -1.37 (inactive) | 1.03 (inactive) | -1.29 (inactive) | 0.483 | -0.128 | 0.103 | -0.214 | 0.458 | 0.599 (inactive) | -0.0162 | 1.48 (inactive) | -0.354 (inactive) | -0.739 (inactive) | -0.536 (inactive) | 1.26 | -3.78 (inactive) | -1.95 (inactive) | -3.47
[N-]=[N+]=Nc1ccccc1[C@@H]1OC(c2ccc(OCCCO)cc2)=N[C@]1(Cc1ccccc1)C(=O)NCC(O)CO (stereo not given in full) | 0.951 | -3 (inactive) | 0.255 (inactive) | 0.834 (inactive) | -1.8 (inactive) | 1.34 | 0.572 | 0.436 | 1.47 | -0.231 | 0.792 (inactive) | 0.665 | 31 (active) | 28 (active) | 2.32 (inactive) | 6.87 (inactive) | -0.0152 | -1.36 (inactive) | 1.07 (inactive) | -0.606
C[C@]1(C(=O)NC2CC2)c2ccccc2C(=O)N(Cc2ccccc2)[C@H]1c1ccc(CO)cc1 | -0.228 | -4.5 (inactive) | -0.483 (inactive) | 0.0279 (inactive) | -0.957 (inactive) | -0.854 | 0.0028 | 0.249 | -0.489 | -1.3 | 2.07 (inactive) | -0.147 | 2.84 (inactive) | 0.17 (inactive) | 0.475 (inactive) | -0.779 (inactive) | 2.26 | -0.148 (inactive) | -1.55 (inactive) | -0.249
C=CC[C@]1(C(=O)NCCN2CCOCC2)N=C(c2ccc(OCCCO)cc2)O[C@H]1c1ccccc1CN=[N+]=[N-] | 1.08 | -0.933 (inactive) | 0.81 (inactive) | 2.01 (inactive) | -0.784 (inactive) | -0.422 | -0.374 | 1.39 | 1.11 | 0.284 | 1.33 (inactive) | -0.264 | 18.6 (active) | 1.83 (inactive) | 2.57 (inactive) | 0.79 (inactive) | 0.202 | 2.07 (inactive) | 1.16 (inactive) | -0.426
COc1ccccc1CN1C(=O)c2ccccc2[C@](Cc2ccccc2I)(C(=O)NCC(F)(F)F)[C@@H]1c1ccc(CO)cc1 | 0.431 | -2.75 (inactive) | -0.243 (inactive) | -0.735 (inactive) | 6.82 (inactive) | 1.14 | 0.189 | 1.36 | -0.103 | 0.251 | -0.566 (inactive) | 0.126 | 5.37 (inactive) | 0.82 (inactive) | 2.38 (inactive) | 0.401 (inactive) | -0.317 | 1.71 (inactive) | -1.73 (inactive) | -1.05
COC1OC[C@]2(C)[C@H]3C4=C(CN2C(=O)OC(C)(C)C)[C@H](C)C(CO)C(CO)C4CC[C@@H]13 (stereo not given in full) | 0.987 | -0.14 (inactive) | 0.326 (inactive) | 0.197 (inactive) | 0.212 (inactive) | 2.17 | 0.109 | 0.288 | 0.86 | -0.0425 | -0.787 (inactive) | 1.13 | 0.884 (inactive) | -0.0719 (inactive) | 0.394 (inactive) | 0.494 (inactive) | 0.15 | -1.39 (inactive) | -0.651 (inactive) | -2.12
